Laboratory results reported in article PMC5540273 (PLoS ONE, 2017).

Columns and labels:
Conditions in all cases: concentration: 1 μM, replicates: in singlicate; n = 1
[1] = test system: SGK2
[2] = test system: SGK3
[3] = test system: SGK
[4] = test system: SIK2
[5] = test system: SIK
[6] = test system: SLK
[7] = test system: T1, SNARK
T1 construct: gene NUAK2

[8] = test system: SNRK
[9] = test system: SRC
[10] = test system: SRMS
[11] = test system: SRPK1
[12] = test system: SRPK2
[13] = test system: SRPK3
[14] = test system: STK16
[15] = test system: STK33
[16] = test system: STK35
[17] = test system: STK36
[18] = test system: STK39
[19] = test system: SYK
[20] = test system: SgK110
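Note: KINOMEscan kinase panel screen.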

Row | Compound | %Inh [1] [%] | %Inh [2] [%] | %Inh [3] [%] | %Inh [4] [%] | %Inh [5] [%] | %Inh [6] [%] | %Inh [7] [%] | %Inh [8] [%] | %Inh [9] [%] | %Inh [10] [%] | %Inh [11] [%] | %Inh [12] [%] | %Inh [13] [%] | %Inh [14] [%] | %Inh [15] [%] | %Inh [16] [%] | %Inh [17] [%] | %Inh [18] [%] | %Inh [19] [%] | %Inh [20] [%]
1 | Cc1cc(Nc2nc(-c3cccc(C)n3)nc3ccccc23)ccn1 [GW872411] | 0 | 0 | 0 | 23 | 0 | 0 | 0 | 0 | 0 | 13 | 0 | 0 | 13 | 0 | 0 | 3 | 0 | 0 | 0 | 0
2 | COc1cccc(-n2cnc3c(N)ncnc32)c1 [SKF-97416] | 8 | 0 | 44 | 0 | 0 | 2 | 5 | 20 | 13 | 22 | 2 | 6 | 0 | 16 | 12 | 0 | 0 | 29 | 4 | 0
3 | CCC(=O)c1c(-c2ccccc2)c2cc(Cl)ccc2c(=O)n1Cc1cc(S(C)(=O)=O)n(CCC(C)(C)O)n1 | 4 | 0 | 4 | 7 | 11 | 21 | 1 | 27 | 0 | 0 | 3 | 53 | 11 | 1 | 8 | 15 | 11 | 0 | 25 | 9
4 | Nc1ncnc2c1ncn2-c1cccc(F)c1 [SKF-97560] | 38 | 0 | 37 | 0 | 1 | 18 | 13 | 20 | 22 | 14 | 16 | 0 | 0 | 6 | 6 | 0 | 4 | 0 | 25 | 5
5 | COC(=O)c1c(-c2ccccc2)c2cc(Br)ccc2c(=O)n1Cc1ccc(NC(=O)CCC(=O)O)cc1 | 18 | 0 | 6 | 0 | 6 | 1 | 0 | 0 | 25 | 0 | 0 | 10 | 20 | 15 | 0 | 0 | 8 | 14 | 0 | 0
6 | COC(=O)c1c(-c2ccccc2)c2cc(C)ccc2c(=O)n1Cc1ccccc1 | 0 | 0 | 0 | 0 | 3 | 0 | 0 | 0 | 0 | 0 | 0 | 0 | 0 | 19 | 0 | 0 | 1 | 0 | 0 | 12
7 | CCC(=O)c1c(-c2ccccc2)c2cc(Cl)ccc2c(=O)n1Cc1cc(S(C)(=O)=O)n(CC(N)=O)n1 | 0 | 0 | 0 | 2 | 0 | 0 | 0 | 0 | 0 | 0 | 0 | 0 | 0 | 16 | 17 | 0 | 0 | 0 | 9 | 0
8 | CCC(=O)c1c(-c2ccccc2)c2cc(Cl)ccc2c(=O)n1Cc1cc(S(C)(=O)=O)n(CC(F)F)n1 | 0 | 0 | 0 | 2 | 0 | 0 | 10 | 0 | 7 | 0 | 0 | 2 | 0 | 0 | 0 | 0 | 0 | 0 | 0 | 31
9 | O=C(NCc1cccs1)c1cc(C(=O)c2c(Cl)cccc2Cl)c[nH]1 [GW823670] | 0 | 0 | 0 | 4 | 4 | 9 | 0 | 0 | 0 | 15 | 0 | 0 | 0 | 0 | 0 | 0 | 10 | 0 | 6 | 14
10 | COc1ccc(-c2coc3ccc(-c4nnc(SCc5cccc(C#N)c5)o4)cc23)cc1 | 0 | 21 | 0 | 0 | 17 | 18 | 30 | 18 | 3 | 0 | 0 | 0 | 0 | 20 | 0 | 26 | 8 | 0 | 14 | 10
11 | CCn1c(-c2nonc2N)nc2ccccc21 [SB-693162/GW549034] | 12 | 62 | 12 | 0 | 10 | 20 | 51 | 40 | 0 | 0 | 0 | 0 | 24 | 23 | 15 | 0 | 0 | 37 | 0 | 0
